# Source: PubChem BioAssay (NCATS)
# Where “and” joins values, the source holds several entries; their conditions need not be identical. Equal entries are not always repeated. Records with an inconclusive call do not appear. Calls of active or inactive are those of the source. Unless noted, calls come from the whole dose curve; as a rule, active = well fitted curve in the direction sought with a large enough effect; inconclusive = small, poorly fitted or top-dose-only effect, or another doubt; inactive = no such curve, though single readings can be large; an effect the other way counts as inactive or inconclusive.
# What was measured:
# [1] = target: Alpha-galactosidase A (Homo sapiens) (UniProt P06280); experiment: Counterscreen for Glucocerebrosidase Inhibitors: qHTS Assay for Human alpha-Galactosidase at pH 4.5 (AID 992); note: 0% is about no effect
# Sequence of Alpha-galactosidase A (Homo sapiens) (P06280 whole entry, looked up): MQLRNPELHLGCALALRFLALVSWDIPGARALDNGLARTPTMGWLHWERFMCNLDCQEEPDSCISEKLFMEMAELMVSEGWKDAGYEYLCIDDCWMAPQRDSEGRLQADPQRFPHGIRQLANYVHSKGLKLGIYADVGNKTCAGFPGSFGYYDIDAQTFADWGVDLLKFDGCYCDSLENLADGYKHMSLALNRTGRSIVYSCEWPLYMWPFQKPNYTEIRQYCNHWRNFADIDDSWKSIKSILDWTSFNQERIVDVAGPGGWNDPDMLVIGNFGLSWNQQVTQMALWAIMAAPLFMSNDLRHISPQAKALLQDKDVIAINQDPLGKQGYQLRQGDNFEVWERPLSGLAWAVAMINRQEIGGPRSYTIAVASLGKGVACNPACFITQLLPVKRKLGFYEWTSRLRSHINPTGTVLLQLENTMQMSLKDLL
# In short: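 Quantitative HTS: compounds tested from 0.7 nM up to 77 uM against 2 nM enzyme with 80 uM 4-MU alpha-D-galactopyranoside. The 20 min room-temperature reaction is stopped with 1M NaOH/1M glycine, pH 10.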
# [2] = Validation of Assay for Modulators of Lamin A Splicing (AID 1459; active = well fitted curve in the direction sought with a large enough effect in the signal ratio; the % refers to the signal ratio;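 note: cells exposed to compound for two days before reading; 0% is about no effect; ratio rise marks activators and ratio drop marks inhibitors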)
# In short: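 Dual-reporter HeLa S3 line (lamin A-EGFP minigene, DsRed2) treated with compounds 48 hrs, 0.5% DMSO final. Endpoint: EGFP/DsRed2 total intensity ratio from laser-scanning microplate cytometry.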
# [3] = qHTS Assay for Lipid Storage Modulators (AID 1519; calls by dose curve; for activity change, negative = inhibition: % is set by controls: 0 for no effect and ±100 for the full control effect); settings: Drosophila S3 cells, BODIPY lipid droplet/cell ratio, laser cytometry, cells loaded with oleic acid
# In short: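 Cells seeded at 5,000 per well were treated with compounds over a concentration series and loaded with oleic acid (400 uM, as added). Lipid droplet fluorescence (488 nm excitation, 500-530 nm channel) was read by laser-scanning cytometry and normalized to 20 uM Triacsin C.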
# [4] = Cell Viability - LYMP2-025 (AID 976);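 note: plate controls were DMSO only for no effect and tetraoctylammonium bromide control for full effect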
# In short: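 In qHTS format, LYMP2-025 lymphoblastoid cells in complete culture medium received compound for 24 hr; ATP-based CellTiter-Glo signal gave viability, with AC50 derived by Hill equation.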
# [5] = Cell Viability - LYMP2-002 (AID 977);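 note: compound exposure lasted 24 h at 37 °C; plate controls were DMSO only for no effect and 92 µM tetraoctylammonium bromide for full effect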
# In short: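 Human lymphoblastoid LYMP2-002 cells, 2500 per well, exposed to compounds for 24 h at 37 C in complete medium; viability read as intracellular ATP by CellTiter-Glo luminescence, AC50 from Hill fits.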
# [6] = Cell Viability - LYMP2-006 (AID 978); note: % is set by controls: 0 for no effect and ±100 for the full control effect; nearly all actives have a fitted effect of over 60% in size
# In short: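 In this cytotoxicity screen, the human lymphoblastoid line grew in complete medium with test compounds for 24 hr at 37 C. Cellular ATP served as the viability signal.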
# [7] = Cell Viability - LYMP2-007 (AID 979);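 note: cells exposed to compound for 24 h before reading; 0% = DMSO only and the negative end = 92 µM tetraoctylammonium bromide; nearly all actives have a fitted effect of over 60% in size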
# In short: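 Acute toxicity is scored as a concentration-dependent fall in intracellular ATP in human lymphoblastoid cells treated 24 hr at 37 C, measured by luciferase luminescence; Hill-equation modelling yields AC50.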
# [8] = Cell Viability - LYMP2-008 (AID 980); note: % is set by controls: 0 for no effect and ±100 for the full control effect; nearly all actives have a fitted effect of over 60% in size
# In short: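 Acute cytotoxicity is scored as concentration-dependent loss of cellular ATP in a human lymphoblastoid line after 24 hr treatment at 37 C. ATP is quantified by luciferase luminescence.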
# [9] = Cell Viability - LYMP2-010 (AID 981); note: % is set by controls: 0 for no effect and ±100 for the full control effect; nearly all actives have a fitted effect of over 55% in size
# In short: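 Acute toxicity is scored as a concentration-dependent loss of cellular ATP in human lymphoblastoid cells after 24 hr compound exposure in complete medium. Tetraoctylammonium bromide is the positive control.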
# [10] = Cell Viability - LYMP2-012 (AID 982);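 note: cellular ATP by luciferase luminescence where a drop means cytotoxicity; cells exposed to compound for one day before reading; 0% = DMSO only and full loss = 92 µM tetraoctylammonium bromide; nearly all actives have a fitted effect of over 55% in size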
# [11] = Cell Viability - LYMP2-014 (AID 983);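 note: plate controls were DMSO only for no effect and 92 µM tetraoctylammonium bromide for full effect; nearly all actives have a fitted effect of over 50% in size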
# In short: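 Decrease in intracellular ATP after 24 hr treatment at 37 C, measured by luciferase luminescence, indicated cytotoxicity. Concentration-response data were fitted with the standard Hill equation to give AC50.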
# [12] = Cell Viability - LYMP2-016 (AID 984); note: % is set by controls: 0 for no effect and ±100 for the full control effect; nearly all actives have a fitted effect of over 55% in size
# In short: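 Concentration-dependent ATP depletion measured in LYMP2-016 lymphoblastoid cells, 24 h, 37 C; luciferase-based luminescent detection; Hill-equation AC50.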
# [13] = Cell Viability - LYMP2-018 (AID 985);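 note: compound exposure lasted 24 hr at 37 °C; plate controls were DMSO only for no effect and tetraoctylammonium bromide at 92 µM for full effect; nearly all actives have a fitted effect of over 50% in size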
# In short: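 Acute cytotoxicity is scored as a concentration-dependent drop in intracellular ATP after 24 hr exposure of the lymphoblastoid line in complete culture medium, measured by luciferase luminescence. Potency is expressed as AC50 from Hill modelling.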
# [14] = Cell Viability - LYMP2-020 (AID 986);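 note: plate controls were DMSO only for no effect and tetraoctylammonium bromide at 92 µM for full effect; nearly all actives have a fitted effect of over 55% in size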
# In short: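 Acute cytotoxicity in a human lymphoblastoid line is scored as a concentration-dependent fall in cellular ATP after 24 hr at 37 C in complete medium. The positive control is tetraoctylammonium bromide, and potency is given as Hill-fit AC50.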
# [15] = Cell Viability - LYMP2-022 (AID 987)
# In short: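 Acute toxicity in a human lymphoblastoid line is scored as decreased intracellular ATP after 24 hr compound treatment at 37 C. ATP is measured by CellTiter-Glo luminescence; curves are fitted with the Hill equation to give AC50.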
# [16] = Cell Viability - LYMP2-024 (AID 988);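 note: plate controls were DMSO only for no effect and 92 µM tetraoctylammonium bromide for full effect; nearly all actives have a fitted effect of over 60% in size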
# In short: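 Acute toxicity is measured as concentration-dependent loss of intracellular ATP in a human lymphoblastoid line treated 24 hours at 37 C. Luciferase luminescence quantifies ATP; AC50 values come from standard Hill-equation modelling.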
# [17] = Cell Viability - LYMP2-026 (AID 989); note: % is set by controls: 0 for no effect and ±100 for the full control effect; nearly all actives have a fitted effect of over 50% in size
# In short: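 Concentration-dependent loss of intracellular ATP in human lymphoblastoid cells after 24 hr at 37 C, quantified by luciferase luminescence. AC50 derived from standard Hill equation.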
# [18] = Cell Viability - LYMP1-002 - Assay at 24 hr (AID 993); note: % is set by controls: 0 for no effect and ±100 for the full control effect
# In short: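 qHTS, LYMP1-002 lymphoblastoid, 24 h cpd, 37 C, CellTiter-Glo ATP luminescence; AC50 via Hill eq.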
# [19] = Cell Viability - LYMP1-002 - Assay at 40 hr (AID 994)
# In short: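 Viability in the human lymphoblastoid line was measured as intracellular ATP via CellTiter-Glo after 40 hr compound exposure. Tetraoctylammonium bromide served as positive control.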
# [20] = measured here: cell count channel max response
# [21] = measured here: lipid channel max response
smiles,measurement,setting,value
O=C(O)CC[N+](=O)[O-],outcome,[1],inactive
same,outcome,[2],inactive
same,"activity change, negative = inhibition",[3]; at 57.5 µM (top of the series),1.53% (inactive) and -0.853% (inactive)
same,max response,[3]; [20],11.6% and 14.1%
same,max response,[3]; [21],18.9% and 15.4%
CN1C2CCC1CC(OC(=O)c1cc(Cl)cc(Cl)c1)C2 (stereo not drawn),outcome,[2],inactive
same,"activity change, negative = inhibition",[3]; at 57.5 µM (top of the series),-1.85% (inactive)
same,max response,[3]; [20],-22.1%
same,max response,[3]; [21],-22.4%
C[C@]12CCC3C(CC[C@H]4C[C@H](O)CC[C@]34C)C1CC[C@@H]2C(=O)CO (stereo partly drawn),outcome,[2],inactive
CCCN(CCC)[C@@H]1CCc2ccc(O)cc2C1,outcome,[1],inactive
same,outcome,[2],inactive
same,"activity change, negative = inhibition",[3]; at 57.5 µM (top of the series),-4.72% (inactive) and 0.978% (inactive)
same,max response,[3]; [20],-36.9% and -10.5%
same,max response,[3]; [21],-41.2% and -9.44%
C=CCN1CC[C@]23CCCCC2[C@H]1Cc1ccc(O)cc13 (stereo partly drawn),outcome,[2],inactive
CC(C)NC(C)Cc1ccc(I)cc1 (stereo not drawn),outcome,[2],inactive
NC1CCc2cc(O)c(O)cc2C1 (stereo not drawn),outcome,[2],inactive
same,"activity change, negative = inhibition",[3]; at 57.5 µM (top of the series),-0.984% (inactive)
same,max response,[3]; [20],-18.2%
same,max response,[3]; [21],-19.2%
CC1=NN=C(c2ccc(N)cc2)c2cc3c(cc2C1)OCO3,outcome,[1],inactive
same,outcome,[2],inactive
NC(N)=NOCCC(N)C(=O)O (stereo not drawn),outcome,[1],inactive
same,"activity change, negative = inhibition",[3]; at 57.5 µM (top of the series),1.36% (inactive) and 1.85% (inactive)
same,max response,[3]; [20],3.95% and -21.7%
same,max response,[3]; [21],4.87% and -17.2%
O=c1cccc2n1CC1CNC[C@H]2C1,"activity change, negative = inhibition",[3]; at 25.7 µM (top of the series),-2.83% (inactive)
same,max response,[3]; [20],-1.29%
same,max response,[3]; [21],-2.58%
S=C(NC1CCCCC1)N1CCC(c2cnc[nH]2)CC1,outcome,[1],inactive
same,outcome,[2],inactive
same,"activity change, negative = inhibition",[3]; at 57.5 µM (top of the series),0.457% (inactive)
same,max response,[3]; [20],8.5%
same,max response,[3]; [21],6.88%
C[C@]12N[C@H](Cc3ccccc31)c1ccccc12,outcome,[1],inactive
same,outcome,[2],inactive
same,"activity change, negative = inhibition",[3]; at 57.5 µM (top of the series),-1.18% (inactive)
same,max response,[3]; [20],51.7%
same,max response,[3]; [21],40.7%
C[C@@H]1O[C@H](C[N+](C)(C)C)C[C@H]1O,outcome,[1],inactive
same,outcome,[2],inactive
same,"activity change, negative = inhibition",[3]; at 57.5 µM (top of the series),-2.01% (inactive)
same,max response,[3]; [20],40.6%
same,max response,[3]; [21],38%
CC(=O)NCCc1c[nH]c2ccccc12,outcome,[1],inactive
same,outcome,[2],inactive
CC(=O)OCC1=C(C(=O)O)N2C(=O)[C@@H](N)[C@@H]2SC1,"activity change, negative = inhibition",[3]; at 25.7 µM (top of the series),1.55% (inactive)
same,max response,[3]; [20],7.67%
same,max response,[3]; [21],10.5%
CN[C@@H](C)[C@H](O)c1ccccc1,"activity change, negative = inhibition",[3]; at 57.5 µM (top of the series),-15% (inactive)
same,max response,[3]; [20],-49.5%
same,max response,[3]; [21],-56.7%
O=C(O)CCCOc1ccc(Cl)cc1Cl,"activity change, negative = inhibition",[3]; at 57.5 µM (top of the series),4.8% (inactive)
same,max response,[3]; [20],15.4%
same,max response,[3]; [21],22.4%
CC(=O)[C@H]1CCC2C3CC[C@H]4C[C@H](O)CC[C@]4(C)C3CC[C@@]21C (stereo partly drawn),"activity change, negative = inhibition",[3]; at 57.5 µM (top of the series),2.34% (inactive)
same,max response,[3]; [20],-20.4%
same,max response,[3]; [21],-15.9%
COc1ccc(C(c2ccc(OC)cc2)C(Cl)(Cl)Cl)cc1,Potency,[4],inactive
same,Potency,[5],inactive
same,Potency,[6],inactive
same,Potency,[7],inactive
same,Potency,[8],inactive
same,Potency,[9],inactive
same,Potency,[10],inactive
same,Potency,[11],inactive
same,Potency,[12],inactive
same,Potency,[13],inactive
same,Potency,[14],inactive
same,Potency,[15],inactive
same,Potency,[16],inactive
same,Potency,[17],inactive
same,Potency,[18],inactive
same,Potency,[19],inactive
same,"activity change, negative = inhibition",[3]; at 57.5 µM (top of the series),6.03% (inactive)
same,max response,[3]; [20],12.8%
same,max response,[3]; [21],30.2%
